Test results reported in publication PMC5540273 (PLoS ONE, 2017).

Test system: LATS1
Details: concentration: 1 μM,replicates: in singlicate; n = 1
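Further: KINOMEscan kinase panel screen.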

Row | SMILES | %Inh [%]
1 | Cn1ccc2ncnc(Oc3ccc(NC(=O)Nc4cnn(C(C)(C)C)c4)c(Cl)c3)c21 | 100
2 | COc1cc2ncn(-c3cc(OCC4CCCCC4)c(C(N)=O)s3)c2cc1OC [GSK204559] | 0
3 | COc1cccc(CNC(=O)NC2CCN(c3ccnc(Nc4cc(OC)c(OC)c(OC)c4)n3)C2)c1 (stereo not shown) [GSK1379765] | 0
4 | Cn1ccc2ncnc(Oc3ccc(NC(=O)Nc4cccc(C(F)(F)F)c4)c(F)c3)c21 | 15
5 | CNC(=O)c1ccccc1Nc1nc(Nc2cccc(CS(C)(=O)=O)c2)ncc1C.O=CO [GSK1520489] | 71
6 | C[C@@H](Oc1cc(-n2cnc3cc(-c4cnn(C)c4)ccc32)sc1C(N)=O)c1ccccc1Cl [GSK580432] | 0
7 | COc1cc(Nc2nccc(N3CCC(NC(=O)c4cccc(C#N)c4)C3)n2)cc(OC)c1OC (stereo not shown) [GSK1379751] | 0
8 | Cc1ccn2nc(-c3ccc(F)cc3)c(-c3ccncc3)c2c1.Cl [GW457859] | 2
9 | CN1CCN(CCNc2nc3cc(Oc4ccc(NC(=O)Nc5cc(C(F)(F)F)ccc5F)cc4)ccc3[nH]2)CC1.Cl.Cl [GW768504] | 0
10 | NC(=O)c1ccc(-c2cc3ncnc(SCC(=O)O)c3s2)cc1 | 0
11 | CC(=O)c1c(-c2ccncc2)[nH]c(-c2ccncc2)c1C [GW493036] | 7
12 | O=C(Nc1cccc(C(F)(F)F)c1)c1cccc(Oc2ccc3nccn3n2)c1 | 0
13 | CC(=O)Nc1nc2cnc(Nc3cc(NC(=O)c4cccc(CC(C)(C)C#N)c4)ccc3C)nc2s1 | 7
14 | COc1ccc(Nc2nccc(N3CCC(NC(=O)c4cccc(C#N)c4)C3)n2)cc1 (stereo not shown) [GSK1379730] | 0
15 | Cl.c1ccc(Oc2ccc(Nc3ccnc4cc(-c5ccc(CN6CCNCC6)o5)ccc34)cc2)nc1 [GW567142] | 0
16 | O=C(Nc1ccc(Oc2ccc3nc(NC(=O)C4CC4)cn3n2)c(F)c1)c1cccn(-c2ccccc2)c1=O | 0
17 | Cl.Cl.NC[C@H](CC1CCCCC1)NC(=O)c1ccc(-c2ccnc3[nH]ccc23)s1 [GSK1581428] | 89

Row | SMILES | %Inh [%]
18 | COC(=O)Nc1nc2cc(Oc3ccc(NC(=O)Nc4cc(C(F)(F)F)ccc4Cl)cc3)ccc2[nH]1.Cl [GW697465] | 100
19 | CC(C(=O)NC1CCN(c2ccnc(Nc3ccc(F)cc3)n2)C1)c1ccc(Cl)cc1 (stereo not shown) [GSK1379713] | 0
20 | O=C(NCC1CC1)c1ccc(-c2cc(C(=O)NC3CC3)ccc2F)cc1 [GW810445] | 0
21 | CCN1CCN(CCCC(=O)Nc2n[nH]c3nc(-c4ccc(O)cc4)c(Br)cc23)CC1 [SB-731579] | 0
22 | Cc1nnc(-c2ccc3occ(-c4ccc(S(C)=O)cc4)c3n2)o1 (stereo not shown) | 0
23 | CC(C)S(=O)(=O)N1CCN(Cc2ccc3c(c2)nc(NC(=O)c2ccsc2)n3C[C@H](O)c2ccccc2)CC1 [GW635815] | 0
24 | Cn1ccc2ncnc(Oc3ccc(NC(=O)Nc4cccc(C(F)(F)F)c4)c(Cl)c3)c21 | 9
25 | Cn1ccc2ncnc(Oc3ccc(NC(=O)Nc4ccnc(C(F)(F)F)c4)c(Cl)c3)c21 | 11
26 | Cc1cccc2c(-c3ccncc3)c(-c3ccc(F)cc3)nn12.Cl [GW461487] | 0
27 | Cc1ccc2c(-c3ccnc(Nc4ccc(C(F)(F)F)cc4)n3)cnn2n1 [GW819776] | 0
28 | Cc1n[nH]c2cc(Nc3ccnc(Nc4cccc(CN5CCOCC5)c4)n3)ccc12 [GW682569] | 0
29 | CCn1c(-c2nonc2N)nc2cncc(Br)c21 [SB-738004] | 0
30 | CN1CCN(CCCNc2nccc(-c3c(-c4ccc(F)cc4)nn4cc(C(N)=O)ccc34)n2)CC1 [GW622475] | 0
31 | Nc1nccc(-c2ccc3c(N)n[nH]c3c2)n1 [GSK1034945] | 0
32 | Cc1ccc(C(=O)Nc2ccc(Oc3ccc4nc(NC(=O)C5CC5)cn4c3)c(F)c2)c(=O)n1-c1ccccc1 | 14
33 | Cn1ccc2ncnc(Oc3ccc(NC(=O)Nc4cncc(C(F)(F)F)c4)c(Cl)c3)c21 | 0
34 | NC(=O)Nc1sc(-c2ccc(F)cc2)cc1C(N)=O [GW789449] | 2
